# According to PubChem BioAssay AID602393 (Broad Institute, 2012):
# Screen size: about 350,000 compounds; about 7,000 (2%) were called active. The list comes from a sample in which actives are over-represented; it also holds similar structures and randomly drawn compounds. Values without a mark were called inactive. No stated cut-off is given here; in the data, active means activation above about 40%; inconclusive means no clear call, values can overlap the other calls; inactive means below that.
# Test: raisers of Bmi1 knock-in reporter signal – mouse ES cells, Bmi1 luciferase knock-in, single point, esBAF inhibitor project, primary screen (AID 602393);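 further: 0% = median of the plate's neutral control wells and 100% = double that signal; a rise in the Bmi1 reporter signal indicates esBAF inhibition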
# Settings: 24 h, at 12.5 µM, hits give high values, 100% = twice the neutral-well signal
row,SMILES,reporter increase
1,CCCc1nc(-c2cc3cc(C)ccc3[nH]c2=O)no1,-1.25%
2,COc1cccc(C(=O)Nc2nnc(S(=O)(=O)N3CCOCC3)s2)c1,1.13%
3,Cc1nonc1NC(=O)CSc1nc2ccccc2cc1C#N,36.1%
4,Cc1noc(C)c1NC(=O)Nc1ccc2c(c1)C(=O)N([C@@H](C)CO)C[C@H](C)[C@@H](CN(C)Cc1ccncc1)OCCCC[C@@H](C)O2,-7.33%
5,CCC(=O)NC[C@H]1[C@@H](c2ccc(C3=CCCC3)cc2)[C@@H](CO)N1C(=O)C1CC1,0.745%
6,O=[N+]([O-])c1ccc2c(c1)Nc1nc3ccccc3nc1N2,47.3% (active)
7,C[C@@H](O)C#Cc1cnc2c(c1)C(=O)N([C@@H](C)CO)C[C@H](C)[C@@H](CN(C)CC1CCCCC1)O2,-1.99%
8,O=S(=O)(Nc1ccc2nc(-c3ccco3)[nH]c2c1)c1ccccc1,60.3% (active)
9,CCCn1c(=N)n(CC(=O)c2ccc(Cl)c(Cl)c2)c2ccccc21,3.54%
10,CCC(=O)N1C[C@@H](C)[C@H](OC)CN(C)C(=O)c2cc(NC(=O)c3cc(C)on3)ccc2OC[C@@H]1C,6.47%
11,C[C@H]1CN([C@@H](C)CO)C(=O)Cc2cc(NC(=O)Nc3ccc(F)cc3)ccc2O[C@H]1CN(C)S(=O)(=O)c1ccc(F)cc1,1.01%
12,C[C@@H]1CN([C@@H](C)CO)C(=O)c2cc(C#CCc3ccccc3)cnc2O[C@@H]1CN(C)C(=O)C1CCOCC1,-0.454%
13,O=C(NNC(=S)NC1CCCCC1)c1ccccc1Cl,12.8%
14,O=C(COC(=O)c1ccccc1)c1ccc2c(c1)OCCO2,1.23%
15,CCCNC(=O)C[C@H]1C[C@@H]2c3cc(NC(=O)c4ccc5c(c4)OCO5)ccc3O[C@@H]2[C@@H](CO)O1,0.264%
16,COCC(=O)Nc1ccc2c(c1)C(=O)N(C)[C@@H]1CC[C@@H](CC(=O)NCCCN(C)C)O[C@@H]1CO2,12.8%
17,COc1ccc(NC(=O)N(C)C[C@H]2Oc3ccc(NC(=O)Cc4cn(C)c5ccccc45)cc3CC(=O)N([C@@H](C)CO)C[C@H]2C)cc1,-1.83%
18,Cc1ccc(C(=O)N2CCCc3ccccc32)c(Cl)c1,-0.356%
19,Cc1c(C(=O)NCCN2CCOCC2)sc2nc(-c3ccc(F)cc3)cn12,2.29%
20,COc1ccc(C2=NN(C(=O)c3ccccc3C(=O)O)C(c3ccccc3O)C2)cc1 (centres undefined),74.8% (active)
21,Cc1cc(-c2cccs2)nc(-n2cccc2)n1,17.4%
22,COc1cc(NC(=O)CN(C)S(=O)(=O)c2ccc3nc(C)sc3c2)cc(OC)c1,-1.66%

row,SMILES,reporter increase
1,Cc1ccc(N2C(=O)SC(N(CC(=O)O)c3ccc(C)cc3)C2=O)cc1 (centres undefined),-3.76%
2,CN1C(=O)c2cc(NC(=O)Nc3ccccc3F)ccc2OC[C@H]2O[C@@H](CC(=O)Nc3cccc(Cl)c3)CC[C@@H]21,20.4%
3,O=c1cc(CN2CCCCCCC2)c2c(ccc3ccccc32)o1,2.61%
4,CCCNC(=O)[C@H]1[C@H](CO)[C@H]2Cn3c(ccc(C4=CCCC4)c3=O)[C@H]2N1C(=O)CC1CC1,-1.14%
5,COc1ccccc1/C=C/C(=O)NC1CC2CCC1C2 (centres undefined),28.1%
6,CN(C)CC(=O)Nc1ccc2c(c1)[C@@H]1C[C@H](CC(=O)NCC3CC3)O[C@@H](CO)[C@@H]1O2,5.49%
7,COCCNC(=O)[C@@H]1[C@@H](CO)[C@@H]2Cn3c(ccc(-c4ccccc4F)c3=O)[C@@H]2N1C(=O)C1CC1,2.48%
8,COc1ccccc1-c1cnc2c(c1)C(=O)N([C@H](C)CO)C[C@H](C)[C@H](CN(C)Cc1cccnc1)O2,-8.49%
9,CC(Oc1cccc(NC(=O)c2cccs2)c1)C(=O)c1ccccc1 (centres undefined),5.41%
10,Cc1ccccc1-c1nnn(CC(=O)c2ccc(S(=O)(=O)N3CCCC3)cc2)n1,5.35%
11,CCCC(=O)Nc1ccc2c(c1)OC[C@H](C)N(S(=O)(=O)c1cn(C)cn1)C[C@@H](C)[C@H](OC)CN(C)C2=O,-1.9%
12,C[C@H]1CCCCO[C@H](CN(C)C(=O)NC2CCCCC2)[C@@H](C)CN([C@@H](C)CO)C(=O)c2cc(NC(=O)Nc3ccc4c(c3)OCO4)ccc2O1,44.8% (active)
13,O=C(C[C@@H]1CC[C@H]2[C@@H](COC[C@@H](O)CN2S(=O)(=O)c2cccc(F)c2)O1)NCCCN1CCOCC1,2.86%
14,COc1cccc(C(=O)NCCSc2ccc(Br)cc2)c1,-4.36%
15,Cc1ccc(C(=O)NC(=S)Nc2ccccc2C)cc1,69.2% (active)
16,Cc1noc(C)c1NC(=O)Nc1ccc2c(c1)C(=O)N([C@@H](C)CO)C[C@H](C)[C@@H](CN(C)C(=O)C1CCCCC1)OCCCC[C@@H](C)O2,3.6%
17,COc1ccc(NC(=O)Nc2ccc3c(c2)C(=O)N([C@H](C)CO)C[C@H](C)[C@@H](CN(C)Cc2ccccc2)OCCCC[C@H](C)O3)cc1,3.05%
18,O=C(Cc1cccs1)Nc1ccc([N+](=O)[O-])cc1,1.47%
19,FC(F)(F)c1ccnc(Oc2ccc(C3=NCCS3)cc2)c1,45.6% (active)
20,COc1ccc2nc(N3CCN(C(=O)c4ccc([N+](=O)[O-])o4)CC3)sc2c1,-6.63%
21,Cn1c(Nc2cccc(Cl)c2)nc2ccccc21,53.4% (active)
